Lamin A splicing = LMNA splicing modulation | AID 1487 | 200,000 tested, 0.01% active | Potency, µM (top dose mostly 46.1 µM), without a hit: at the highest dose ratio change, negative = inhibition, most hits filed as inhibitors | HeLa LMNA splicing GFP/RFP minigene ratio, 48 h; active = well fitted inhibition curve with a large enough effect in the signal ratio, with a control signal flat, not every such curve was filed as active; inconclusive = small, poorly fitted or top-dose-only effect, or effect the other way, or a change in a side signal; the % refers to the signal ratio; note: potency is the fitted concentration of half-maximal effect; % is set by controls: 0 for no effect and ±100 for the full control effect
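S3 HeLa stable clones carrying a lamin A-EGFP splicing minigene plus DsRed2 were seeded at 600 cells/well in Opti-MEM with 2% FBS, pin-dosed and incubated 48 h at 37°C. Acumen cytometry (488 nm) gave the GFP/RFP total-intensity ratio.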
CBFb RUNX1 block = blocks binding between human CBF-beta and RUNX1; AlphaScreen CBFb-His/RUNX1-biotin binding, biochemical; Potency, µM (top dose mostly 59.8 µM), without a hit: at the top dose activity, negative = inhibition, hits mostly inhibitors; 230,000 tested, under 10 active; note: % of control where 0% means no effect
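Interaction loss through any mechanism counts as activity. Pre-formed complex of His-CBF-beta and biotin-RUNX1 (30 nM apiece) is incubated with compound 15 min, then with 50 ng nickel and 50 ng streptavidin beads for 90 min before AlphaScreen detection.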
HTT cytoprotect = protects HTT-Q103 PC12 cells, measured by ATP; PC12 HTT-Q103 induced, cytoprotection, ATP luminescence, 40 h; Potency, µM (highest dose often 56.4 µM), inactives show cytoprotection (ATP increase), actives largely listed as activators; 230,000 tested, 0.14% active; AID 1471; note: potency is the fitted concentration of half-maximal effect; % of control where 0% means no effect; nearly all actives have a fitted effect of over 45% in size
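Stable PC12 Q103-GFP cells in serum-supplemented, phenol red-free DMEM; induction by tebufenozide at 100 nM final; compound dose series; cell viability quantified luminescently from ATP.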
MBNL1-CUG inh = blocks human MBNL1 binding to CUG repeat RNA; Q9NR56; TR-FRET MBNL1-His/biotin-(CUG)12 binding, 665/545 ratio; Potency, µM (top dose mostly 57.5 µM), for the others: at the highest dose activity change, negative = inhibition, usual class: inhibitors; 280,000 tested, 0.036% active; AID 2675; active = well fitted inhibition curve with a large enough effect in the signal ratio, with a control signal flat, not every such curve was filed as active; inconclusive = small, poorly fitted or top-dose-only effect, or effect the other way, or a change in a side signal; inactive = no such curve, though single readings can be large or run the other way; the % refers to the signal ratio; note: potency is the fitted concentration of half-maximal effect; % is set by controls: 0 for no effect and ±100 for the full control effect
Target sequence (Q9NR56 whole entry, looked up): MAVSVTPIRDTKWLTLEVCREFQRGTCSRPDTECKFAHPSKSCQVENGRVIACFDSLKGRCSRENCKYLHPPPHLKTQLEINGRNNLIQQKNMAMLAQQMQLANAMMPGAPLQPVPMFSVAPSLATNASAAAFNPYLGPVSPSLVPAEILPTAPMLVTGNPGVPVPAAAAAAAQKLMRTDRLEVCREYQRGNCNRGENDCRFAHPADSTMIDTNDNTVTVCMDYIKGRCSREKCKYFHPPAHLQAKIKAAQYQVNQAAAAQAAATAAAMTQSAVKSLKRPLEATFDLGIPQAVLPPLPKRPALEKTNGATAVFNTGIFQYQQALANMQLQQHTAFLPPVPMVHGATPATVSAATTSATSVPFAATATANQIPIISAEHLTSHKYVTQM
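MBNL1-His + Biotin-(CUG)12, cpd titration 92 nM–58 uM; Tb anti-His Ab 0.055 ng/ul, SA-XL665 5 nM (final); 60 min RT; ratiometric 665/545 nm, Ex 340 nm; normalized to buffer and full-complex controls.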
NPSR antag = blocks cAMP signaling of the human neuropeptide S receptor. Q6W5P4. CHO-NPSR cells, cAMP TR-FRET, antagonist mode. Potency, µM (highest dose often 38.3 µM), for inactives: top-dose activity change, negative = inhibition, hits mostly inhibitors. 220,000 tested, 1% active. AID 1461; note: potency is the fitted concentration of half-maximal effect; % is set by controls: 0 for no effect and ±100 for the full control effect; nearly all actives have a fitted effect of over 50% in size
HttQ103 aggreg = inhibitors of mutant huntingtin aggregate formation in PC12 cells; AID 1688; PC12 HttQ103-GFP aggregates, Acumen cytometry, 40 h; Potency, µM (series often up to 46.1 µM), inactives show top-dose activity change, negative = inhibition, most hits filed as inhibitors; 220,000 tested, 1.1% active; note: potency is the fitted concentration of half-maximal effect; % is set by controls: 0 for no effect and ±100 for the full control effect; nearly all actives have a fitted effect of over 60% in size
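Using laser scanning cytometry, GFP-positive aggregates were counted after lysis of PC12 cells induced with 100 nM tebufenozide to express HTT exon 1 Q103–GFP. Compounds were tested in titration.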
* marks the source's active call; other numbers are inactive results; ? = inconclusive; . = no result given; ! = not active in a repeat; [ ] = another dose, or the depositor's remark. In the library only some 1.1% were active in any assay of this set; here they are far more common. Unless noted, calls come from the whole dose curve; as a rule, active = well fitted curve in the direction sought with a large enough effect; inconclusive = small, poorly fitted or top-dose-only effect, or another doubt; inactive = no such curve, though single readings can be large; an effect the other way counts as inactive or inconclusive.

SMILES	Lamin A splicing	CBFb RUNX1 block	HTT cytoprotect	MBNL1-CUG inh	NPSR antag	HttQ103 aggreg
CCOc1ccc(N(CC(=O)Nc2ccc(C)c(C)c2)S(=O)(=O)c2c(C)noc2C)cc1	?	-9%	18%[10 µM]	-2%	-19%[46.1 µM]	20µM*
CN[C@@H](CC(C)C)C(=O)N[C@@H]1C(=O)N[C@H](CC(N)=O)C(=O)N[C@H]2C(=O)N[C@H]3C(=O)N[C@H](C(=O)N[C@H](C(=O)O)c4cc(O)cc(O)c4-c4cc3ccc4O)[C@H](O)c3ccc(c(Cl)c3)Oc3cc2cc(c3O[C@@H]2O[C@@H](CO)[C@@H](O)[C@@H](O)[C@H]2O[C@H]2C[C@](C)(N)[C@H](O)[C@H](C)O2)Oc2ccc(cc2Cl)[C@@H]1O	.	.	-12%[1.9 µM]	.	.	.
CC1CCC(C(C)C)[C@H](OC(=O)c2ccccc2)C1 (some centres not stated)	-4%	.	.	.	.	.
CCOC(=O)c1ccc(-n2c(O)c(/C=N/NC(=O)C3COc4ccccc4O3)c3ccccc3c2=O)cc1 (configuration not stated)	?	?	7%[1.9 µM]	1%	-8%	18µM*
COc1ccc(CS(=O)(=O)/C(Cl)=C(/Cl)C(=O)Nc2ccc(OC)nc2)cc1	?	0%	-26%[10 µM]	-7%	6.3µM*	?
COc1ccc(C2Nc3ccc4ccccc4c3-c3c2c(=O)oc2ccccc32)cc1 (configuration not stated)	2%	-11%	-63%	-3%	7.9µM*	28%
COc1ccccc1Cn1c(=O)c2ccccc2n2c(Sc3ncnc4sccc34)nnc12	?	1%	1.6µM*	16%	-23%[46.1 µM]	?
CCOC(=O)c1oc2ccc(S(=O)(=O)n3nc(-c4ccccc4)cc3N)cc2c1C	?	0%	-38%	2%	-27%[46.1 µM]	10µM*
O=S(=O)(Nc1nc2ccccc2nc1Cl)c1ccc(Br)cc1	-6%[46 µM]	3%	-6%	12%	-32%	10µM*
O=C(Nc1ccc(F)cc1)c1cc(S(=O)(=O)N2CCCCC2)cs1	3%	3%	-9%	-4%	-8%[46.1 µM]	10µM*
Cn1c2c(c(=O)n(C)c1=O)C(NC(=O)C(C)(C)C)(C(F)(F)F)C(=O)N2 (configuration not stated)	5%	2%	-8%	-4%	-10%[46.1 µM]	13%
O=C(Nc1ccccc1)C1=C(c2ccccc2)S(=O)(=O)CCS1(=O)=O	?	5%	-162%	-3%	?	5µM*
COc1ccc(N2C(=O)NC3CC2(C)Oc2ccc(Cl)cc23)cc1OC (configuration not stated)	-11%	-4%	9%	1%	2%[46.1 µM]	5%
NC(C(=O)O)(c1ccc(P(=O)(O)O)cc1)C1CC1 (configuration not stated)	.	19%	-37%	.	.	.
O=[N+]([O-])c1ccc(Sc2cccc[n+]2[O-])c2nonc12	.	?	-98%[10 µM]	?	?	1.1µM*
CN(C)S(=O)(=O)Oc1cccc(C(=O)Nc2cccc(Cl)c2)c1	-21%	0%	33%	1%	-6%[46.1 µM]	-25%
CCOc1ccc(OCC(=O)c2c(O)c3ccccc3oc2=O)cc1	-3%	-10%	-33%	3%	-3%[46.1 µM]	1%
CC(/C=C/C=C(\C)C(=O)O[C@@H]1O[C@H](CO[C@@H]2O[C@H](CO)[C@@H](O)[C@H](O)[C@H]2O)[C@@H](O)[C@H](O)[C@H]1O)=C\C=C\C=C(C)\C=C\C=C(/C)C(=O)O[C@@H]1O[C@H](CO[C@@H]2O[C@H](CO)[C@@H](O)[C@H](O)[C@H]2O)[C@@H](O)[C@H](O)[C@H]1O	?	.	?	.	.	-2%
O=C(Nc1ccc(F)cc1)Nc1cc(OCC(F)(F)F)cc(OCC(F)(F)F)c1	?	1%	-67%[10 µM]	-25%	13µM*	3.5µM*
COc1ccccc1NC(=O)c1sc2nc(-c3cc4cc(Cl)ccc4oc3=O)[nH]c(=O)c2c1C	16%[46 µM]	.	.	.	.	.
O=C(O)C1Nc2c(Cl)cc(Cl)cc2C2C=CCC12 (configuration not stated)	.	.	.	17%	.	.
O=C(NCCc1ccccc1)c1oc2ccccc2c1COc1ccccc1	?	?	37%[10 µM]	-6%	-35%	14µM*
N#CCc1ccc(Oc2ncc(C(F)(F)F)cc2Cl)cc1	1%[46 µM]	20%	-68%	.	-8%	15%
Cn1c(N)c(C(=O)c2ccc(Cl)cc2)c(=O)n(C)c1=O	-6%	2%	-1%[10 µM]	-26%	0%[46.1 µM]	2.5µM*
CC(NC(=O)CCl)c1ccc(Cl)c(Cl)c1 (configuration not stated)	?	2%	-25%	-1%	15%[46.1 µM]	22µM*
SMILES	Lamin A splicing	CBFb RUNX1 block	HTT cytoprotect	MBNL1-CUG inh	NPSR antag	HttQ103 aggreg
COc1ccc(CNC(=O)CCC(=O)N2CC3CCCN3c3ccccc32)cc1 (configuration not stated)	-8%[46 µM]	.	.	.	.	.
CN[C@H](C)CCC=C(C)C	.	.	-9%	.	.	-12%
CCN(CC)S(=O)(=O)c1cccc(NC(=O)CC2CCCC2)c1	.	.	.	0%	.	.
O=C(/C(=C/c1ccc(Cl)cc1)c1nc2ccccc2[nH]1)c1cccs1	?	-19%	-110%	1%	2µM*	5µM*
Cc1sc(NC(=O)CCl)c(C(=O)c2ccccc2)c1C	?	-5%	-57%[10 µM]	?	7.9µM*	?
COc1ccc(C2C(=O)c3ccccc3C2=O)cc1OC	.	3%	-33%	?	13µM*	7%
O=S(=O)(Nc1nc2ccccc2nc1Cl)c1ccc(Cl)cc1	-17%	4%	5%[0.074 µM]	19%	-28%	6%
N#C/C(=N\O)c1nc(-c2ccccc2)cs1	?	2%	-7%	?	-7%[46.1 µM]	8.9µM*!
COC(=O)C(C(=O)OC)C1c2ccccc2C=C(C)N1C(=O)OC (configuration not stated)	-9%[9.22 µM]	7%[13.1 µM]	5%[10 µM]	.	.	.
CCOC(=O)C1=C(Cc2ccc(C)cc2)C(=O)c2ccccc2C1=O	?	-8%	-47%	?	10µM*	?
O=C(NCCCN1CCN(c2ccccc2)CC1)c1ccc2nc(CCc3ccccc3)oc2c1	3%[46 µM]	.	.	.	.	.
CCCn1cnc2c(SCC(=O)O)nc(N)nc21	.	.	2%[10 µM]	.	.	.

Assay outcomes from PubChem BioAssay.
